# High-throughput results from PubChem BioAssay.
# A selection: hits, their analogues and other compounds. The true share with any hit is near 15%.
# ELG1 DNA repair – ELG1-dependent DNA repair inhibition | hit rate 2.3% among 330,000 | AID 504467 | HEK293T ELG1-luciferase reporter, luminescence, 16 h; DNA damage induced by 5-fluorouridine | Potency, µM (doses to about 46.1 µM), without a hit: at the top dose activity change, negative = inhibition, usual class: inhibitors; note: nearly all actives have a fitted effect of over 55% in size
#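 Overnight (16 hr) co-exposure of 2,000 cells/well to 5-fluorouridine and compound at 37 °C preceded detection. Luciferase was quantified via ONE-Glo luminescence; loss of signal denotes inhibition.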
# ALOX12 inh – blocks human arachidonate 12S-lipoxygenase; Potency, µM (top dose mostly 108 µM), inactives show top-dose activity change, negative = inhibition, actives largely listed as inhibitors; hit rate 1.1% among 580,000; AID 1671190; P18054; purified 12hLO, xylenol orange hydroperoxide absorbance
# Target sequence (P18054 whole entry, looked up): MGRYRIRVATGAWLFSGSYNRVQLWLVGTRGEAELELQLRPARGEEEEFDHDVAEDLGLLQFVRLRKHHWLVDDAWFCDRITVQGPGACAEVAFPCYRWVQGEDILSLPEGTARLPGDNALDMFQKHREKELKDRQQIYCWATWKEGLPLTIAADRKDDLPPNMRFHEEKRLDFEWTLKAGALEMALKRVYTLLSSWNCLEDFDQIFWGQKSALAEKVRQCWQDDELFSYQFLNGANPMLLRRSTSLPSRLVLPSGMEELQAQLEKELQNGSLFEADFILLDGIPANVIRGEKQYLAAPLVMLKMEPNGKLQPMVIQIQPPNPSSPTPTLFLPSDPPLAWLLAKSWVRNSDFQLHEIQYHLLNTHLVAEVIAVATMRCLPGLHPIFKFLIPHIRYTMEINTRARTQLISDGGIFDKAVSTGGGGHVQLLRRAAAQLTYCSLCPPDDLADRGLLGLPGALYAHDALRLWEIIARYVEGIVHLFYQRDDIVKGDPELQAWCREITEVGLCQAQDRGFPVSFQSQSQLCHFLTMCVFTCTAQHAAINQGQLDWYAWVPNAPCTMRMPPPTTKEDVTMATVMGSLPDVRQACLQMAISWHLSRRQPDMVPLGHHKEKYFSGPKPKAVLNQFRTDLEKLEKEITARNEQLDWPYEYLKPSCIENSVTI
#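 Hydroperoxide product was detected by ferrous iron/xylenol orange as the 573 to 405 nm absorbance ratio. Arachidonic acid at 40 uM (final) was turned over for 30 min at room temperature by 150 nM human 12hLO, pH 7.0 Hepes buffer, after 15 min compound preincubation.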
# TDP1 cell noCPT – qHTS for Inhibitors of human tyrosyl-DNA phosphodiesterase 1 (TDP1): qHTS in cells in absence of CPT. AID 686978, 2013. Potency, µM (series often up to 46.2 µM), inactives show at the top dose activity change, negative = growth inhibition, usual class: inhibitors. hit rate 15% among 420,000. DT40 Tdp1-/- hTDP1 cells, no CPT, ATP luminescence, 48 h; note: nearly all actives have a fitted effect of over 55% in size
#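 A cellular qHTS used chicken DT40 cells lacking endogenous Tdp1 but carrying stably transfected human TDP1. Compounds were applied without camptothecin, and cell growth kinetics were judged by ATP-dependent luminescence after ≥48 hr.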
# TDP1 cell CPT – growth inhibition of DT40 Tdp1-/-;hTDP1 cells with camptothecin (screen for TDP1 inhibitors); chicken DT40 Tdp1-/-;hTDP1 cells + 20 nM CPT, ATP luminescence, 48 h; Potency, µM (titrated, usually from 46.2 µM), for inactives: at the highest dose activity change, negative = growth inhibition, hits mostly inhibitors; hit rate 12% among 420,000; note: nearly all actives have a fitted effect of over 55% in size
#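 Chicken DT40 Tdp1-/- cells complemented with human TDP1, 400 cells/well, exposed to compounds plus 20 nM camptothecin for at least 48 h at 37 C; viability read as ATP content by CellTiter-Glo luminescence.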
# VP16 counter – Gal4-VP16 reporter inhibition counter-screen | Drosophila S2 Gal4-VP16 UAS-luciferase, luminescence, 20 h | Potency, µM (top dose mostly 53.6 µM), for inactives: at the highest dose activity, negative = inhibition, actives largely listed as inhibitors | hit rate 3.5% among 310,000 | AID 2546;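 note: Gal4-VP16 expression switched on by copper sulfate through the metallothionein promoter; nearly all actives have a fitted effect of over 50% in size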
# RORgamma inh – blocks mouse ROR gamma transcriptional activity. hit rate 5.4% among 310,000. Potency, µM (titrated, usually from 53.6 µM), for inactives: at the highest dose activity change, negative = inhibition, actives largely listed as inhibitors. Drosophila S2 Gal4-RORgamma UAS-luciferase reporter, 20 h. P51450; note: nearly all actives have a fitted effect of over 60% in size
#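 Drosophila S2 cells stably expressing Gal4-DBD/mouse RORγ fusion under metallothionein promoter plus UAS-luciferase; compound 1 h, then 700 uM CuSO4 induction for 20 h at ambient temperature; inhibition read as reduced luminescence.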
# * = called active by the depositor; ? = inconclusive; nt = no result given; [ ] = dose if it differs, or a comment. Calls come from the whole dose curve; as a rule, active = well fitted curve in the direction sought with a large enough effect; inconclusive = small, poorly fitted or top-dose-only effect, or another doubt; inactive = no such curve, though single readings can be large; an effect the other way counts as inactive or inconclusive. % is set by controls: 0 for no effect and ±100 for the full control effect; potency is the fitted concentration of half-maximal effect.
SMILES,ELG1 DNA repair,ALOX12 inh,TDP1 cell noCPT,TDP1 cell CPT,VP16 counter,RORgamma inh
COc1ccc2nc3cc(Cl)ccc3c(NCCCN3CCN(CCCNc4c5ccc(Cl)cc5nc5ccc(OC)cc45)CC3)c2c1,nt,nt,nt,nt,-20%,3%
O=C(NNc1c2ccccc2nc2ccccc12)c1ccc(O)cc1,?,-17%,?,13µM*,?,-29%
O=C(CCC[C@@H]1[C@H]2CCCN3CCC[C@@H](CN1C(=O)c1ccccc1)[C@@H]23)NCc1ccccc1,nt,21%,nt,nt,nt,nt
O=C1CC2(CCN(CC3CC3)CC2)Oc2ccccc2N1,nt,3%[176 µM],nt,nt,nt,nt
O=C(O)/C=C/c1ccc(-c2ccc(Br)cc2Cl)o1,nt,7.9µM*,nt,nt,nt,nt
CCn1cc(C(=O)N2CCN(c3cccc(Cl)c3)CC2)c2cc(OC)c(OC)cc2c1=O,?,-30%,23µM*,16µM*,-2%,14%
CC(C)(C)c1ccc(-c2noc(C(=O)NN)n2)cc1,?,394%,?,10%,-28%,10µM*
Cc1ccc(NS(=O)(=O)c2cccc(C(=O)NCC(c3ccc(F)cc3)N3CCOCC3)c2)cc1 (stereo not given),?,-20%,16µM*,29µM*,nt,nt
O=C1NC[C@@H](CCC(=O)N2CCc3ccccc32)N2C[C@@H](NS(=O)(=O)c3ccc(F)cc3)C[C@@H]12,nt,54%,nt,nt,nt,nt
Fc1ccc(-n2c(-c3ccc4c(c3)OCO4)n[nH]c2=S)cc1Cl,?,?,-3%,4%,?,?
CC(C)NC(NC(=O)/C=C/c1ccccc1)C(Cl)(Cl)Cl (stereo not given),4%,0%,?,-3%,-3%,10%
Cc1cc(C(=O)OCC(=O)N2CCN(C(=O)c3ccco3)CC2)c(C)n1-c1ccc(F)cc1,?,14%,?,-16%,-4%,-3%
CCn1nc(C(=O)Nc2ccc(OCC(N)=O)cc2)c2ccccc2c1=O,nt,52%,nt,nt,nt,nt
COc1cc(-c2noc(CN3CCN(c4ccccc4)CC3)n2)cc(OC)c1OC,nt,-16%,21µM*,?,nt,nt
COc1ccc2cc(C(=O)N3CCN4CCS(=O)(=O)N(C5CC5)C(=O)C4C3)[nH]c2c1 (stereo not given),nt,-1%,nt,nt,nt,nt
COc1ccc(C(C)n2c(C)c3c(C)nnc(C)c3c2C)cc1 (stereo not given),-17%,37%,23µM*,15µM*,0%,-25%
CCCCn1nnnc1C(c1cccs1)N1CCN(C/C=C/c2ccccc2)CC1 (stereo not given),nt,?,23µM*,21µM*,nt,nt
FC(F)Oc1ccc(CNC23CC4CC(CC(C4)C2)C3)cc1,nt,11%,nt,nt,nt,nt
CC(C)(C)C(=O)N1CCN(C(c2ccccc2)c2ccccc2)CC1,-10%,nt,18µM*,?,-15%,17%
Cc1ccc2cc(C=O)c(N3CCOCC3)nc2c1C,7%,7%,18µM*,?,-12%,-20%[1.91 µM]
CCSc1nnc(NC(=O)CSc2nnc(CNC(=O)c3cc(OC)c(OC)c(OC)c3)o2)s1,18%,17%,-6%,-3%,?,16µM*
CCOc1ccc2nc(NC(=O)c3cccc(N4C(=O)CCC4=O)c3)sc2c1,nt,-2%,?,-20%,nt,nt
O=CN/C=C/c1cc(O)ccc1O,-11%,?,4.6µM*,4.1µM*,16µM*,11µM*
CCOC(=O)c1cc(N)cc(C(=O)OCC)c1,nt,23%,nt,nt,nt,nt
CCOc1ccccc1N1CCN(C(=O)Nc2ccc(F)c(Cl)c2)CC1,0%,-23%,23µM*,?,4%[0.365 µM],5%
SMILES,ELG1 DNA repair,ALOX12 inh,TDP1 cell noCPT,TDP1 cell CPT,VP16 counter,RORgamma inh
Cc1oc2cc3oc(=O)c(CCC(=O)NCCc4ccccc4F)c(C)c3cc2c1C,nt,-9%,23µM*,23µM*,nt,nt
COc1cccc(NC(=O)Nc2nc(-c3ccc(OC)c(OC)c3)cs2)c1,4.1µM*,-18%,7.3µM*,18µM*,?,?
CCCCC(=O)N1CCN(c2nc(-c3ccc(F)cc3)cs2)CC1,-13%,0%,?,?,0%,-9%
O=C(CCC(=O)c1ccc(Br)cc1)Nc1cccnc1,-1%,-2%,16%,-12%,6%,2%
COc1cccc(C2C(C#N)=C(N)OC3=C2C(=O)CC(C)(C)C3)c1 (stereo not given),nt,12%,nt,nt,nt,nt
Cc1ccccc1NC(=O)C(C)Sc1nnc(CN2CCCC2)n1Cc1ccccc1 (stereo not given),nt,21%,16µM*,?,nt,nt
COc1ccc(OCCN2CCC(C(=O)NC(c3ccc(Cl)cc3)c3cccnc3)CC2)cc1 (stereo not given),nt,-6%,?,?,nt,nt
Cc1ccc2cc(CN(CC3CCCO3)S(=O)(=O)c3ccc4c(c3)OCCO4)c(=O)[nH]c2c1C (stereo not given),nt,-4%,21µM*,18µM*,nt,nt
CCOc1ccc2oc(C(=O)NNC(=O)c3ccccc3O)c(C)c2c1,16%,-26%,26µM*,?,nt,nt
COc1cc2c(cc1OC)CN(C(=O)CSc1nc(C)cc(C)c1C#N)CC2,2.6µM*,-5%,21µM*,23µM*,-8%,-36%
CCCCCCCCN1C(=O)[C@H](CC(=O)NCCC(C)C)C[C@@]2(C(=O)OCC)CCCC=C12,nt,?,12µM*,13µM*,nt,nt
Cn1cnc2cc(-c3ccc(F)cc3)cc(C(=O)NCCc3ccccn3)c21,nt,9%[176 µM],nt,nt,nt,nt
COc1ccc(CN2CCOc3ccc(C(=O)NCc4ccc(C)cc4)cc3C2)cc1OC,nt,9%,nt,nt,nt,nt
CC(=O)NCCc1nc2ccccc2n1Cc1ccc(C)cc1,4%,15%,-27%,2%,2%,-3%
S=C(Nc1ccc(Cl)cc1)N1CCCC1,23%,2%,1%,-7%,8%,-45%
CCOC(=O)[C@]12CCC=C1N(Cc1ccc(Cl)cc1Cl)C(=O)[C@H](CC(=O)NCc1cccc(C(F)(F)F)c1)C2,nt,1%,?,?,nt,nt
Cc1ccccc1CC1(CO)CCCN(Cc2nc(-c3cccs3)oc2C)C1 (stereo not given),-6%,-4%,21µM*,?,-1%,?
CN(C)S(=O)(=O)c1ccc(N2CCCC2)c(C(=O)N2CCc3ccccc32)c1,nt,5%,nt,nt,nt,nt
CCOC(=O)c1cc(C(=O)OCC)c2cccc(C)n2c1=O,-2%,0%,13µM*,7.3µM*,-1%,16%
CCOc1ccc(NC(=O)C2CCN(c3nnc(-n4c(C)ccc4C)s3)CC2)cc1,nt,-15%,13µM*,23µM*,nt,nt
COc1ccc(C)cc1Nc1nc(N)c(C(=O)c2cc(C)ccc2C)s1,nt,-13%,nt,nt,nt,nt
C(=N\N1CCN(C2c3ccccc3-c3ccccc32)CC1)/c1ccncc1,29%,0%,?,?,-8%,-6%
